Test results: PubChem BioAssay (NCI)
About 83,000 compounds went through this panel and 20% of them were active in at least one assay; those are over-represented in the sample as a whole.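 Testing used 96-well plates and a 48-hour single-concentration exposure. Example: -40 means 40% of the starting cells died.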 A number with no mark means an inactive call. The source made the active and inactive calls. Rule for the calls: active = growth percent below 10; inactive = the rest.

Assays:
Assay in all cases: NCI-60 one-dose screen, 48 h (100 = growth as untreated, 0 = no growth, -100 = all killed)
Conditions in all cases: 10 µM unless noted
NCI-H23 lung = system: NCI-H23 lung
NCI-H226 lung = system: NCI-H226 lung
NCI-H322M lung = system: NCI-H322M lung
HOP-62 NSCLC = system: HOP-62 NSCLC
NCI-H460 lung = system: NCI-H460 lung
HOP-92 NSCLC = system: HOP-92 NSCLC
NCI-H522 lung = system: NCI-H522 lung
A549/ATCC NSCLC = system: A549/ATCC NSCLC
786-0 renal = system: 786-0 renal
COLO 205 colon = system: COLO 205 colon
DU-145 prostate = system: DU-145 prostate
K-562 leukemia = system: K-562 leukemia
MALME-3M melanoma = system: MALME-3M melanoma
MDA-MB-231 breast = system: MDA-MB-231 breast
RXF 393 renal = system: RXF 393 renal
SF-268 CNS = system: SF-268 CNS
SF-295 CNS = system: SF-295 CNS
SF-539 CNS = system: SF-539 CNS
UACC-257 melanoma = system: UACC-257 melanoma
M14 melanoma = system: M14 melanoma

SMILES | growth (NCI-H23 lung) [%] | growth (NCI-H226 lung) [%] | growth (NCI-H322M lung) [%] | growth (HOP-62 NSCLC) | growth (NCI-H460 lung) | growth (HOP-92 NSCLC) | growth (NCI-H522 lung) | growth (A549/ATCC NSCLC) | growth (786-0 renal) | growth (COLO 205 colon) | growth (DU-145 prostate) | growth (K-562 leukemia) | growth (MALME-3M melanoma) | growth (MDA-MB-231 breast) | growth (RXF 393 renal) | growth (SF-268 CNS) [%] | growth (SF-295 CNS) | growth (SF-539 CNS) | growth (UACC-257 melanoma) | growth (M14 melanoma)
CN1C(=O)C2(NN=C(c3cccc4ccccc34)S2)c2ccccc21 (centres undefined) | 50.4 | 46.1 | 44.4 | 13.9% | 14.6% | -1.68% (active) | 41.1% | 9.72% (active) | 33.5% | 23.5% | 50.3% | 11.8% | 63.5% | 46% | 79% | 37.6 | 29.7% | 49.1% | 50.6% | 17.3%
C#C[C@@]1(O)[C@@H](CO)O[C@@H](n2cc(Br)c3c(Cl)ccnc32)[C@@H]1O | 31.9 | 47.2 | 11.7 | 36.4% | 45% | -60.5% (active) | 32% | 46.2% | 33.5% | 17.2% | -41.3% (active) | 14.3% | 62.1% | -26.6% (active) | -15.9% (active) | 61.7 | 26.6% | 17.8% | 91.3% | 62.4%
Cc1ccccc1C[P+](c1ccccc1)(c1ccccc1)c1ccccc1 | 11.6 | 32.9 | 57.7 | 32.4% | 21% | -7.58% (active) | 0.342% (active) | 29.9% | 40.7% | 9.84% (active) | 32.4% | 22.4% | 5.05% (active) | 46.3% | 50.4% | 16.7 | 25.2% | 33.6% | -1.88% (active) | 29.2%
COc1ccc2c(c1)C(=O)/C(=C/c1cccc(OCC(=O)c3ccccc3)c1)O2 | 41.4 | 80.9 | 108 | 103% | 93.1% | -58.8% (active) | -67.7% (active) | 105% | 104% | -12.5% (active) | 13.5% | -98.3% (active) | 45.1% | 67.3% | -56.8% (active) | 36.2 | 91.3% | -14.7% (active) | 42.9% | 49.8%
COc1cc(C(=O)NNC(=O)c2ccccc2O)cc(OC)c1OC | 101 | 96.8 | 93.5 | 99.7% | 102% | 83% | 61.9% | 82.9% | 97.6% | 94.3% | 104% | 95.7% | 103% | 87.5% | 99% | 98.1 | 98.2% | 98.5% | 72.4% | 109%
CCNc1ncnc2n[nH]nc12 | 96.9 | 90.8 | 101 | 95.7% | 103% | 83.1% | 93.2% | 91.1% | 96.1% | 105% | 104% | 97% | 102% | 111% | 112% | 99.5 | 95% | 101% | 92.9% | 99.7%
CCOC(=O)n1cnc2c(Cl)ncnc21 | 245 | 113 | 109 | 136% | 108% | 95.1% | 108% | 103% | 159% | 98.9% | 106% | 106% | 113% | 101% | 104% | 111 | 101% | 93.6% | 86.4% | 101%
CC1(C)N=C(N)N=C(N)N1c1cccc(CCCCc2ccccc2)c1 | 10.8 | 25.9 | 21.6 | -23.5% (active) | 0.878% (active) | -30.8% (active) | -42.1% (active) | -6.95% (active) | -48.4% (active) | -84.7% (active) | 31.1% | -44.7% (active) | -1.54% (active) | 45.4% |  | 10.8 | 3.96% (active) | 4.72% (active) | -34.8% (active) | 6.98% (active)
